Test results published in PubChem BioAssay AID624288 (National Center for Advancing Translational Sciences (NCATS), 2012).
Out of some 340,000 compounds screened, about 1,400 (0.41%) were called active. Another 4% or so got no clear call; they are omitted. The sample as a whole holds a higher share of actives than the screen did. Values without a mark were called inactive. Calls come from the whole dose curve; cell line not stated here.

Test: qHTS for Antagonists of gsp, the Etiologic Mutation Responsible for Fibrous Dysplasia/McCune-Albright Syndrome: qHTS; note: nearly all actives have a fitted effect of over 65% in size
Conditions: gsp-mutant cells, cAMP HTRF, 30 min; series mostly up to 76.9 µM; activity change, negative = inhibition: at the top concentration
Description: McCune-Albright syndrome (MAS) is a rare disease caused by somatic mutations in Gsgsp), a widely expressed protein central in signal transduction from G-coupled protein receptors (GPCRs). The disease symptoms are diverse, owing to the fact that the patients are mosaics with varying degrees of tissue involvement. Greater than 90% of the mutations in Gs in MAS occur at the R201 position and are equally divided between R201H and R201C. The R201 residue is central in the intrinsic GTPase activity of Gs and the H and C mutations lead to loss of, or impairment of, the GTPase activity. The intrinsic GTPase activity is necessary to terminate the interaction between Gs and adenylate cyclase, and to terminate the cAMP-mediated signaling of the given GPCR pathway. Thus, these activating mutations lead to ligand-independent activation of GPCR pathways. The tissue phenotype is determined by the role of Gs in the function of a given cell, and excess Gs/cAMP signaling in that cell. For example, pituitary somatotrophs overproduce growth hormone in a growth hormone releasing hormone-independent fashion, and gigantism/acromegaly ensues. Skeletal stem cells in the bone marrow behave as if they are under constant parathyroid hormone stimulation and fail to differentiate into osteoblasts and osteocytes, and proliferate as immature osteogenic cells and lead to the marrow fibrosis of fibrous dysplasia of bone. The goal of this project is to identify molecules with inhibitory activity at gsp mutations that will not only allow for in-depth study of the underlying molecular and cellular pathophysiology, but also serve as compounds from which drugs to treat FD/MAS can be developed NIH Chemical Genomics Center [NCGC] NIH Molecular Libraries Probe Centers Network [MLPCN] MLPCN Grant: IRP-FT-DE-2011-01 Assay Submitter (PI): Michael Collins, NIDCR
1.#Seed 2000 cells/well in 6 ul DMEM 10% FBS, 1% Pen/Strep, 0.5 mg/ml G418 2.#Incubate 16-24 hr at 37C, 5% CO2, 95% humidity 3.#Aspirate leaving 1 ul residual volume 4.#Dispense 5 ul/well DPBS + 1 mM CaCl2, 0.5 mM MgCl2, 0.05% BSA, 0.005% Tween 20 5.#Aspirate leaving 2 ul residual volume 6.#Dispense 23 nl/well compounds in DMSO 7.#Dispense 1 ul/well 300 uM Ro-20174 in DMEM 10% FBS 8.#Incubate 30 min at 37C, 5% CO2, 95% humidity 9.#Dispense 1.5 ul/well HTRF reagent: cAMP-d2 in lysis buffer 10.#Dispense 1.5 ul/well HTRF reagent: anti-cAMP antibody-K in lysis buffer 11.#Incubate 30 min at room temperature 12.#Detect HTRF signal using EnVision plate reader
% is set by controls: 0 for no effect and ±100 for the full control effect; potency is the fitted concentration of half-maximal effect.

Structure (SMILES)	activity change, negative = inhibition [%]	Potency
CC(=O)OCCC(C)C	9.48	
CC(=O)OCC1(O)CC23CCC4c5ccoc5CCC4(C)C2CCC1C3 (stereo not drawn)	-6.12	
c1ccc(-c2c[nH]c(-c3ccccc3)c2)cc1	-13.3	
Cn1c(=O)[nH]c2c(c(C(=O)O)nn2C)c1=O	12.5	
O=C1CC(c2ccccc2)=NN1c1ccc([N+](=O)[O-])cc1		35.5 µM (active)
OCC(O)C1OCOC(C(O)CO)C1O (stereo not drawn)	-2.27	
Cc1ccc(S(=O)(=O)c2cc3c(=O)n4cccc(C)c4nc3n(CCc3ccccc3)c2=N)cc1C	8.56	
Cc1noc(C)c1NC(=O)Nc1ccc2c(c1)C(=O)N([C@H](C)CO)C[C@H](C)[C@@H](CN(C)S(=O)(=O)c1cn(C)cn1)O2	8.95	
COc1cc(NC(=O)C2=CC(c3ccc(C)cc3)=NS(=O)(=O)N2C)cc(OC)c1OC	-12.6	
COc1ccc(OC)c(Cc2cnc3nc(N)nc(N)c3c2C)c1	-2.01	
COc1ccc(CNC(=O)COC(=O)c2ccc(C)c(S(=O)(=O)N3CCOCC3)c2)cc1OC	-4.89	
C(=N/Nc1cc(N2CCOCC2)nc(N2CCOCC2)n1)/c1ccccc1	-27.6	
CC(=O)Nc1ccc(S(=O)(=O)N2CCN(CCCOc3cc(C)ccc3C)CC2)cc1		31.6 µM (active)
CCN(CC)CCCN1C(=O)C(=O)/C(=C(/O)c2c(C)nc3ccccn23)C1c1ccc(C)o1 (stereo not drawn)	8.42	
O=[N+]([O-])c1cc(Cl)cc(/C=N/NC(=S)Nc2cc(S(=O)(=O)N3CCOCC3)ccc2Cl)c1O		50.1 µM (active)
O=C1[C@@H]2C(c3cccnc3)=NO[C@@H]2C(=O)N1c1ccc(Cl)cc1Cl		11.2 µM (active)
O=C(NCCc1csc(-c2ccccc2)n1)c1ccccc1F	-20.8	
COc1ccc(/C=C2\SC(=O)N(CCC(=O)NCCCn3ccnc3)C2=O)cc1	-8.39	
O=C1OC(Oc2ccc(Br)cc2)(c2ccccc2)c2ccccc21 (stereo not drawn)	-18	
Cc1onc(-c2c(F)cccc2Cl)c1C(=O)Nc1cccc(S(=O)(=O)N2CCCCC2)c1	-15.9	
C=CC(=O)Nc1ccc(Nc2ccnc(Nc3ccc(N4CCN(C)CC4)cc3)n2)cc1	-4.93	
CSc1ncccc1C(=O)Nc1ccc2c(c1)OCO2	-1.29	
CCCCN(C(=O)c1cccc(N2C(=O)c3ccccc3C2=O)c1)c1c(N)n(CCCC)c(=O)[nH]c1=O	5.59	
Cc1ccc(C(=O)OCC(=O)N2CCCCCC2)cc1S(=O)(=O)N1CCOCC1	-6.68	
O=C(c1cccc(F)c1)N1CCN(c2ccc([N+](=O)[O-])c3cccnc23)CC1		39.8 µM (active)

Structure (SMILES)	activity change, negative = inhibition [%]	Potency
Cc1ccc(NC(=O)Nc2nnc(-c3ccncc3)s2)cc1		50.1 µM (active)
COc1ccc(N)c(C)c1	-4.59	
CN(CC(=O)O)S(=O)(=O)c1ccc2oc3ccccc3c2c1	-8.22	
CCOC(=O)c1ccccc1OC(=O)Oc1ccccc1C(=O)OCC	-13	
O=C(NCC1(N2CCCCC2)CCCCC1)c1cccc(S(=O)(=O)Nc2ccccc2Cl)c1	-6.06	
CS(=O)(=O)N(CC(=O)Nc1ccc(Cl)c(Cl)c1)C1CCCCC1	-26.2	
CC(=O)NCC(=O)NC1CCCc2c1cnn2-c1ccccc1F (stereo not drawn)	2.94	
Cc1nn(Cc2ccc(F)cc2)c(C)c1NC(=O)c1cccnc1Cl	-12.7	
CCn1nccc1C(=O)Nc1ccc(Cl)c(Cl)c1	-12.3	
C=CCn1c(=O)n(C)c2c(=O)n(C)c(=O)n(C)c21	11	
CC(=O)NCCC(=O)Nc1nc(-c2ccc3c(c2)OCCO3)cs1	1.23	
CCOC(=O)N1CCN(C(=O)c2ccc(CN(c3ccc(C)c(C)c3)S(C)(=O)=O)cc2)CC1		22.4 µM (active)
N#Cc1c(-c2ccccc2)nc(SCc2cccc(C(F)(F)F)c2)[nH]c1=O		50.1 µM (active)
CCc1nc(C)cn1S(=O)(=O)c1cc([N+](=O)[O-])ccc1Cl	3	
Fc1ccc2[nH]c3c(N4CCSCC4)ncnc3c2c1		28.2 µM (active)
Cc1ccc(Nc2c(O)nc[nH]c2=O)cc1C	-0.0318	
COc1ccc(N2CCN(C(=O)CNC(=O)c3ccc(Br)o3)CC2)cc1	5.12	
Cc1ccnc(NS(=O)(=O)c2ccc(NC(=O)c3oc4ccccc4c3C)cc2)n1	-23.2	
Cc1ccc(/C=C2\SC(=S)N(CCC(=O)Nc3ccc(O)cc3)C2=O)cc1	4.75	
Cc1ccc(C2=Nc3c(ccc4ccccc34)C(c3ccncc3)=NN2)cc1		31.6 µM (active)
Cc1ccc(S(=O)(=O)N2CCC(C(=O)N3CCCCCCC3)CC2)cc1	-1.88	
O=C(Nc1cccc(S(=O)(=O)Nc2ccc(Cl)cc2)c1)c1ccc2c(c1)OCCO2		35.5 µM (active)
CC1CN(Cc2ccccc2)C(=S)NC1=O (stereo not drawn)	11.6	
O=c1c(-c2ccc3c(c2)OCCO3)c(C(F)(F)F)oc2cc(O)cc(O)c12		39.8 µM (active)
O=C(c1ccc(N2CCOCC2)c([N+](=O)[O-])c1)N1CCN(c2ccccc2F)CC1	-2.65	

Structure (SMILES)	activity change, negative = inhibition [%]	Potency
CC(=O)c1ccc(NC(=O)C(C)OC(=O)c2ccc(NS(=O)(=O)c3ccc4[nH]c(=O)[nH]c4c3)cc2)cc1 (stereo not drawn)	3.15	
S=C(Nc1ccccc1)Nc1ccc2ccccc2c1	2.23	
COc1ccc(/C=C2/SC(=O)N(CCCCCC(=O)Nc3ccccc3C(=O)O)C2=S)cc1		22.4 µM (active)
COc1cc(/C=C/c2ccc(/C=C/c3cc(OC)c(OC)c(OC)c3)cc2)cc(OC)c1OC	7.14	
O=C(NCc1ccc2c(c1)OCO2)c1cc(F)c(F)cc1Cl	-9.25	
CS(=O)(=O)c1ccc2nc(NC(=O)c3ccc(Cl)nc3)sc2c1		31.6 µM (active)
O=C(OCCOc1ccccc1F)c1cc(S(=O)(=O)N2CCOCC2)ccc1F	-15.2	
Cc1ccc2c(O)c(Cc3ccccc3)c(=O)[nH]c2n1	4.19	
CN(O)C(=S)c1ccccc1	9.75	
C(=N\N1CCN(c2ccccn2)CC1)/C1=C(N2CCOCC2)C(=C/c2ccccc2)/CC1	-4.31	
COc1ccc(/C=C2\SC(=O)N(CCC(=O)NC3CCS(=O)(=O)C3)C2=O)cc1 (stereo not drawn)	-10.6	
Cc1cc2ccccn2c1C(=O)c1cccc(S(=O)(=O)N2CCOCC2)c1		31.6 µM (active)
N#CC1(Nc2ccc(-c3ccc(Cl)cc3)cc2)CCCC1	2.59	
COc1cccc(C(=O)Nc2nc3ccc(S(C)(=O)=O)cc3s2)c1	1.97	
Cc1nn(Cc2ccc(F)cc2)c(C)c1NC(=O)c1noc2c1CCc1ccccc1-2		35.5 µM (active)
CCn1c(=O)c(C(=O)NCc2ccc3c(c2)OCO3)c(O)c2ccccc21	-3.59	
O=C(O)C(CCc1ccccn1)c1ccccc1 (stereo not drawn)	1.38	
Cc1c[n+]([O-])ccc1[N+](=O)[O-]	-4.07	
COc1ccc(/C=C/C(=O)c2ccc(NS(=O)(=O)c3ccc(C)cc3)cc2)cc1O	-4.56	
CCOC(=O)[C@H]1[C@H]2COc3ccc(Br)cc3[C@@H]2N2C(=O)CN(C)C(=O)[C@@]12C	0.52	
CS(=O)(=O)c1ccc2nc(NC(=O)C3C4C=CC(C4)C3C(=O)O)sc2c1 (stereo not drawn)	-1.75	
COC1C(CO)OC(n2cnc3c(=S)nc(N)[nH]c32)C1O (stereo not drawn)	-0.246	
CN(CCO)S(=O)(=O)c1ccc2c(c1)C(=O)c1cc(S(=O)(=O)N(C)CCO)ccc1-2		8.91 µM (active)
O=C(Nc1ccccc1)c1ccccc1NC(=O)C(F)(F)F		31.6 µM (active)
O=C(NN=CC=Cc1ccccc1)C(O)C(O)C(=O)NN=CC=Cc1ccccc1 (stereo not drawn)	8.92	

Structure (SMILES)	activity change, negative = inhibition [%]	Potency
O=C(O)c1ccc(NS(=O)(=O)c2ccc3c(c2)C(=O)c2cc(S(=O)(=O)Nc4ccc(C(=O)O)cc4)ccc2-3)cc1	0.663	
Cc1ccc(NC(=O)C(C)OC(=O)C2CC3CCCC(C2)C3=O)cc1S(=O)(=O)N1CCOCC1 (stereo not drawn)	-2.68	
O=C(Nc1nncs1)c1cccc(S(=O)(=O)N2CCCCC2)c1	-3.16	
CCc1ccc(C(=O)NNC(=O)C2CCN(c3ncnc4sc(C)c(C)c34)CC2)cc1	-20	
O=C(COC(=O)c1ccccc1)Nc1cccc(S(=O)(=O)N2CCOCC2)c1	-5.44	
Cc1cc2ccccn2c1C(=O)c1cccc(F)c1	7.18	
COc1cc(Cl)c(S(=O)(=O)n2cnc(C)c2)cc1Cl	8.27	
COC(=O)c1ccc(COc2ccc(/C=C/C(=O)c3ccc(OC)c(CSCC(=O)O)c3)cc2OC)cc1		39.8 µM (active)
COc1ccc(Cl)cc1C=CC=Nc1ccc(S(N)(=O)=O)cc1	0.98	
O=C(COC(=O)c1ccc(O)cc1O)NC(=O)c1ccccc1	-6.71	
COc1ccc(CCNC(=O)COc2cc(C)cc3oc(=O)c(C)c(C)c23)cc1OC	4.24	
O=C(O)c1ccccc1/C=N/Nc1ccc(S(=O)(=O)Nc2ccc(Cl)cc2)cc1[N+](=O)[O-]	4.56	
C(#CCN1CCOCC1)CCCN1CCOCC1	8	
O=C(CCCCCCCC(=O)N1CCCCC1)N1CCCCC1	5.76	
CC(=O)C12CC(C)=C(C)CC1CC1C3CCC4=CC(=O)CCC4(C)C3CCC12C (stereo not drawn)	-11.6	
Cc1ccc(C)c(N2CCN(C(=O)CCc3nc4ccccc4[nH]3)CC2)c1	-22.8	
O=C(CCCN1C(=O)/C(=C/c2cccs2)SC1=S)Nc1ccc(O)cc1	-10.1	
CC(C)=CCc1ccc(O)c(=O)cc1C(C)C	9.99	
COc1ccc(C(=O)NC2CCCc3c2cnn3-c2cccc(C)c2C)c(OC)n1 (stereo not drawn)		39.8 µM (active)
CCCCCCCCNS(=O)(=O)CCNC1CCCCC1	5.09	
O=C1NC(=O)C(CCc2ccccc2)(c2ccccc2)N1 (stereo not drawn)	11.4	
COCC(=O)N(C)[C@H]1C[C@H]2c3cc(Oc4ccccc4C)ccc3CCN2C(=O)[C@H]1[C@H](C)O	-3.43	
CCCCN1CC(COc2ccccc2)Oc2cccc(F)c2S1(=O)=O (stereo not drawn)	-12.9	
